# Screening data as filed in PubChem BioAssay.
# Most compounds without a hit are left out; they make up all but 8.9% or so of the library.
# 12-hLO inh = blocks human 12-lipoxygenase activity. Potency, µM (top dose mostly 57.1 µM), inactives show top-dose activity change, negative = inhibition, hits mostly inhibitors. actives 0.12% (n = 150,000). P18054. purified 12-hLO, xylenol orange hydroperoxide absorbance; note: potency is the fitted concentration of half-maximal effect; nearly all actives have a fitted effect of over 55% in size
#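 Lipoxygenase turnover measured by absorbance at 573 and 405 nm after Fe-XO development. Human 12hLO 150 nM, arachidonate 40 uM, pH 7.0 Hepes buffer with detergent; 15 min compound preincubation, 30 min reaction.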
# IMPase Li inh = cell-permeable IMPase inhibitors with lithium potentiation; Potency, µM (highest dose often 59.4 µM), inactives show at the top dose activity, negative = IMPase inhibition, hits mostly inhibitors; actives 0.35% (n = 210,000); CHO-M1 cells, IP1 TR-FRET (IP-One), carbachol + lithium; AID 1457;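 note: IP1 builds up when IMPase is blocked and the TR-FRET signal falls; potency is the fitted concentration of half-maximal effect; plate controls were basal vehicle for no effect and high inhibitor control for full effect; nearly all actives have a fitted effect of over 50% in size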
#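 Steps: plate 2000 CHO-M1 cells per well and culture 16–30 h; add compound and lithium; incubate 30 min, 37C; add d2-IP1 tracer and Eu cryptate anti-IP1 antibody in lysis buffer; read after 10 min at room temperature.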
# ALDH1A1 block = inhibitors of human aldehyde dehydrogenase 1A1; P00352; Purified ALDH1A1, NADH fluorescence, propionaldehyde substrate; Potency, µM (series often up to 75.3 µM), without a hit: top-dose activity, negative = inhibition, most hits filed as inhibitors; actives 7.3% (n = 220,000); AID 1030; active = well fitted inhibition curve with a large enough effect, not every such curve was filed as active; inconclusive = small, poorly fitted or top-dose-only effect, or another doubt; inactive = no such curve, though single readings can be large or run the other way;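 note: potency is the fitted concentration of half-maximal effect; plate controls were no enzyme wells and a reference inhibitor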
# Target sequence (P00352 whole entry, looked up): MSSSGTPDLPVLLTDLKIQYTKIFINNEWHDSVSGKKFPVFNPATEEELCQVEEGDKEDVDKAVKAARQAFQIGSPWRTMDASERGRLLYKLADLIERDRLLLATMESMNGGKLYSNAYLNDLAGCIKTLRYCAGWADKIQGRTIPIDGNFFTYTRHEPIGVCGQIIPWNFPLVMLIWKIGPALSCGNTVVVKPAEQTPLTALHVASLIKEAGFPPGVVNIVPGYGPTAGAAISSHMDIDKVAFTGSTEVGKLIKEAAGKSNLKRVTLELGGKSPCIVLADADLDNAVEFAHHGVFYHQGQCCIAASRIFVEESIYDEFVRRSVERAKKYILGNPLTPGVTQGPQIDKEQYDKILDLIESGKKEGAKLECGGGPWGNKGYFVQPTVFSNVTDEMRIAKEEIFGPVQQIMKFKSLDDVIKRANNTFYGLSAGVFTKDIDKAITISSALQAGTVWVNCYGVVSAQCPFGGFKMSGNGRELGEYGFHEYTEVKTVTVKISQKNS
# IMPase cell inh = IMPase inhibition in cells. inhibition (IP1 accumulation), % at 46.1 µM. AID 901. CHO-M1 cells, IP1 accumulation, HTRF TR-FRET ratio. P97697. 120,000 tested, under 10 active; active = well fitted curve in the direction sought with a large enough effect in the signal ratio, not every such curve was filed as active; inconclusive = small, poorly fitted or top-dose-only effect, or a change in a side signal; inactive = no such curve, though single readings can be large or run the other way; the % refers to the signal ratio;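 note: cells stimulated with carbachol in lithium chloride buffer; plate controls were DMSO basal wells for no effect and reference inhibitor wells for full effect; higher means more IMPase inhibition seen as more IP1 and lower FRET ratio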
# Target sequence (P97697 whole entry, looked up): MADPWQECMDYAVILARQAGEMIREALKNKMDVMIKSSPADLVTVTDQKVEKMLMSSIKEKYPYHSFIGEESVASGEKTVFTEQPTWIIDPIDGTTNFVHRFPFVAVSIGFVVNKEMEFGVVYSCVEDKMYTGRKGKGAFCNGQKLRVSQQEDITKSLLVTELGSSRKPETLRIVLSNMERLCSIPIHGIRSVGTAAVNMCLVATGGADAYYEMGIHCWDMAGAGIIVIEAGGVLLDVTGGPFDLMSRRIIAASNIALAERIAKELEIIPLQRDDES
#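 In this qHTS, compounds (final up to 46 uM) act on CHO-M1 cells that are then activated through the M1 receptor with carbachol, in pH 7.4 buffer containing 50 mM LiCl, for 30 min. IP1 accumulation is quantified by the IP-One immunoassay.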
# HPGD block = HPGD (human) dehydrogenase inhibition. P15428. purified HPGD, NADH fluorescence kinetic, PGE2 substrate. Potency, µM, without a hit: top-dose activity change, negative = inhibition, actives largely listed as inhibitors. actives 4.3% (n = 150,000); active = well fitted inhibition curve with a large enough effect, not every such curve was filed as active; inconclusive = small, poorly fitted or top-dose-only effect, or another doubt; inactive = no such curve, though single readings can be large or run the other way; note: potency is the fitted concentration of half-maximal effect
#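 NADH formation kinetics: reaction with 30 uM PGE2 and 1 mM NAD+ (final), 20 nM enzyme, Tris-HCl pH 8 with Tween 20, after 15 min compound preincubation at room temperature. Fluorescence change, last versus first of five reads.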
# NPSR antag = neuropeptide S receptor (human) antagonism, cAMP. Q6W5P4. CHO-NPSR cells, cAMP TR-FRET, antagonist mode. Potency, µM (highest dose often 38.3 µM), without a hit: at the top dose activity change, negative = inhibition, hits mostly inhibitors. actives 1% (n = 220,000). AID 1461; note: potency is the fitted concentration of half-maximal effect; nearly all actives have a fitted effect of over 50% in size
# Starred values were filed as active, the others as inactive; ? = inconclusive; / = no result shown; [ ] = another dose, or the depositor's remark. Unless noted, calls come from the whole dose curve; as a rule, active = well fitted curve in the direction sought with a large enough effect; inconclusive = small, poorly fitted or top-dose-only effect, or another doubt; inactive = no such curve, though single readings can be large; an effect the other way counts as inactive or inconclusive. Unless noted, % is set by controls: 0 for no effect and ±100 for the full control effect.
SMILES,12-hLO inh,IMPase Li inh,ALDH1A1 block,IMPase cell inh,HPGD block,NPSR antag
COc1ccc(-c2nc(CN3CCC(c4ccccc4)CC3)c(C)o2)cc1OC,/,7%,7%,/,/,4%
CC(=O)N(C1=C(O)c2ccccc2C(=O)C1=O)C1CCCCC1,-3%,22%[38.3 µM],10µM*,2,-26%,-14%[46.1 µM]
CCn1c(SCC(=O)Nc2ccc(OC)cc2)nc2nc3c(cc2c1=O)COC(C)(C)C3,/,/,2µM*,/,/,28%
Cc1ccc2cc(C)c(Sc3nnnn3-c3ccccc3)nc2c1,2%,0%,5.6µM*,/,-12%,-25%
CC(C)C1CCC(C(=O)NC(Cc2ccccc2)C(=O)O)CC1 (stereo not drawn),2%,4%,-2%,/,-3%,/
COc1cc(/C=C2\S/C(=N/S(=O)(=O)Cc3ccccc3)NC2=O)c([N+](=O)[O-])cc1OC,/,/,/,/,/,-3%
COc1c(Cl)cc(C(=O)NN)cc1Cl,/,3%,2.2µM*,/,/,-11%
CC(C)CCn1c(=O)c2ccccc2n2c(CN3CCCC3)nnc12,/,15%,?,/,/,-13%
COc1ccc(NC(=O)C2(c3ccc(NC(=O)c4ccc(OC)c(OC)c4)cc3)CCCC2)cc1,5%,2%[38.3 µM],-9%,-2,-9%,-1%[46.1 µM]
CN(C1CCCCC1)S(=O)(=O)c1ccc(NC(=O)C2CCCCC2C(=O)O)cc1 (stereo not drawn),0%,20%[38.3 µM],-1%,-13,-4%,1%[46.1 µM]
O=S(=O)(Nc1cc(Sc2cccc3cccnc23)c(O)c2ccccc12)c1ccc(F)cc1,-8%,15%,28µM*,/,1.3µM*,-7%
Cn1c(C(=O)Nc2ccc3c(c2)OCCO3)cc2c(=O)n(C)c3ccccc3c21,1%,14%[38.3 µM],25µM*,6,?,-26%[46.1 µM]
O=C(CSc1nnc(-c2ccccc2O)n1-c1ccccc1)Nc1cccc(C(=O)O)c1,/,6%,6%,/,/,2%
O=C1CC(N2CCC(Cc3ccccc3)CC2)C(=O)N1CCc1ccccc1 (stereo not drawn),-13%,28%[38.3 µM],2.2µM*,-11,-17%,-17%[46.1 µM]
O=C1c2ccccc2S(=O)(=O)N1CC(O)COc1ccc(Cl)cc1 (stereo not drawn),-20%,/,?,4,/,-12%[46.1 µM]
CCSc1ccccc1C(=O)NCc1cccnc1,/,10%,?,/,/,-13%
Cc1sc(NC(=O)CCC(=O)O)c(C(N)=O)c1-c1ccccc1,-5%,-4%,13µM*,/,14µM*,6%
N/C(=N\OC(=O)Cc1cccs1)c1ccc(Cl)cc1,/,/,/,/,/,7%
O=C(CCCCCn1c(=S)[nH]c2ccc(N3CCOCC3)cc2c1=O)NCc1ccc(Cl)cc1,/,11µM*,?,/,/,10µM*
CCCCC(=O)Nc1ccc(C(=O)NNC(=S)NC(=O)c2ccccc2[N+](=O)[O-])cc1,/,1%,?,/,/,1%
O=C(Nc1ccc(S(=O)(=O)N2CCCC2)cc1)c1cc(=O)c2ccccc2o1,/,/,/,/,/,8%[7.67 µM]
CCOC(=O)c1cc(NC(=O)C2C3CCC(O3)C2C(=O)O)cc(C(=O)OCC)c1 (stereo not drawn),-1%,4%[38.3 µM],?,1,-9%,-2%[46.1 µM]
O=C(NCCc1ccccc1)c1ccc(-c2ccc(F)cc2)o1,/,-1%,?,/,/,-22%
Cc1cccc(-n2cc(CN3CCCN(C=O)CC3)c(-c3cccc(F)c3)n2)c1,/,19%,10µM*,/,/,42%
CC(C)(C)c1cnnn1-c1ccc(C=O)cc1,1%,-3%,25µM*,6,1%,?
SMILES,12-hLO inh,IMPase Li inh,ALDH1A1 block,IMPase cell inh,HPGD block,NPSR antag
CC(=O)C1=C(C)NC(SCC(=O)c2cc(Cl)ccc2Cl)=C(C#N)C1c1ccco1 (stereo not drawn),-29%,-1%[38.3 µM],25µM*,7,28µM*,10µM*
CN(C)C(=O)c1ccc2c(c1)n(C)c(=O)n2C,2%,2%,-2%,2,-12%,2%[46.1 µM]
CCCS(=O)(=O)c1nc(S(=O)(=O)c2ccc(C)cc2)c(N2CCc3ccccc3C2)s1,0%,13%,1.4µM*,1,-17%,-13%
CC(C)(C)C1=C(C#N)C(c2ccc3c(c2)OCO3)C(C#N)=C(N)O1 (stereo not drawn),-28%,-4%[38.3 µM],?,-2,?,-20%[46.1 µM]
Cc1ccccc1N1CC(=O)N(c2ccccc2C)CC1=O,4%,-1%[38.3 µM],5%,3,-5%,-6%[46.1 µM]
CCc1nnc(NC(=O)CSc2nc(-c3ccccc3)cc(-c3ccc(OC)cc3)c2C#N)s1,2%,-24%,5%,/,?,7.9µM*
O=C(c1cc([N+](=O)[O-])ccc1Cl)N1CCN(c2ccccc2)CC1,-1%,-1%,?,10,-12%,17%
CCOc1cc(N2CCOCC2)c(OCC)cc1NC(=O)Cc1ccc(OC)c(OC)c1,-8%,9%[38.3 µM],-4%,2,-5%,-23%[46.1 µM]
CC(NCc1ccc(F)cc1)C(=O)Nc1cc(S(=O)(=O)N2CCCCC2)ccc1Cl (stereo not drawn),/,-1%,-4%,/,/,-33%
CCOC(=O)c1csc(-n2nc(C)cc2C(F)(F)F)n1,/,1%,-11%,/,/,-8%
COc1cc(C(=O)OCC(=O)c2cc(C)n(C)c2C)cc(NC(=O)c2ccco2)c1OC,-1%,6%[38.3 µM],?,4,?,2%[46.1 µM]
COc1ccccc1NC(=O)CN1CCN(CC(=O)Nc2ccc(F)cc2)CC1,3%,18%[38.3 µM],25µM*,-4,-19%,-17%[46.1 µM]
Cc1nn(Cc2ccccc2Cl)c2sc(C(=O)OC3CCCC3=O)cc12 (stereo not drawn),-16%,15%[38.3 µM],8.9µM*,-14,-26%,-29%[46.1 µM]
O=C(NC1CC1)c1sc2cc([N+](=O)[O-])ccc2c1Cl,-3%,1%,7%,/,25µM*,8%
CC1(C)[C@@H]2CC[C@]1(C)[C@@H](OC(=O)CSC#N)C2,-1%[11.4 µM],-1%,1.8µM*,/,-11%,/
CC(C)CC(=O)NCCCCc1ccccc1,-5%,-1%,?,/,16µM*,19%
CCC(CO)Nc1ccc(-c2nn(C)c(=O)c3ccccc23)cc1[N+](=O)[O-] (stereo not drawn),/,5%,1.4µM*,/,/,-38%
Cc1ccsc1/C=N/N1CCN(Cc2ccccc2)CC1,/,21%,16µM*,/,/,-4%
COc1ccc(CNC(=S)Nc2ccccc2-c2ccccc2)cc1,/,10%,22µM*,/,/,-33%
O=C(Cn1nc(-c2ccccc2F)ccc1=O)Nc1ccc(S(=O)(=O)N2CCCCCC2)cc1,-2%,-5%,?,-11,32µM*,-13%
Cc1onc(-c2ccccc2)c1CNC(=O)C1COc2ccccc2O1 (stereo not drawn),/,/,18µM*,/,/,5%
NNC(=O)c1ccc2ccccc2n1,/,13%,7.9µM*,/,/,-4%
O=c1[nH][nH]c(-c2ccccc2)c1C=Nc1ccccc1Cl,0%,-8%[38.3 µM],-2%,-6,?,-7%[46.1 µM]
Cn1cccc1Cc1nnc(SCC(=O)N2CCCCCC2)n1CCc1ccccc1,-1%,9%[38.3 µM],25µM*,0,-9%,-15%[46.1 µM]
